HEK cytotox: kills HEK 293 cells; HEK 293 viability, ATP luminescence (CellTiter-Glo), 48-72 h; Potency, µM (titrated, usually from 115 µM), without a hit: top-dose activity change, negative = cytotoxicity, hits mostly inhibitors; 94,000 compounds, 6.6% hits; AID 1345083; also: nearly all actives have a fitted effect of over 60% in size
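Viability of HEK 293 cells, plated at 250 cells/well, was judged by cellular ATP after compound treatment for 48 or 72 hr. Luminescence was imaged 10 min after CellTiter-Glo addition at room temperature.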
Luciferase inh: Photinus pyralis luciferase inhibition; Potency, µM (top dose mostly 115 µM), usual class: inhibitors; P08659; purified P. pyralis luciferase, luminescence, biochemical; 76,000 compounds, 2.5% hits; also: nearly all actives have a fitted effect of over 65% in size
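Inhibitors were tested against purified firefly luciferase in a biochemical, low-substrate format (both substrates at 10uM) and luminescence measured with a CCD imager.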
GPT2 inh: inhibitors of human GPT2 alanine aminotransferase | Potency, µM (series often up to 57.7 µM), for the others: at the highest dose activity change, negative = inhibition, actives largely listed as inhibitors | 100,000 compounds, 0.25% hits | Recombinant GPT2, coupled pyruvate oxidase/HRP Amplex Red fluorescence | Q8TD30; also: nearly all actives have a fitted effect of over 60% in size
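Inhibition is scored from Amplex Red fluorescence generated when pyruvate oxidase and HRP act on pyruvate released by GPT2. Reactions contain 10ng/uL enzyme, 250uM a-KG and 2mM L-alanine and run 30 min at room temperature.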
NIH3T3 tox: cytotoxic compounds in NIH 3T3 cells; NIH 3T3 viability, CellTiter-Glo ATP luminescence, 48-72 h; Potency, µM (series often up to 96.7 µM), inactives show at the highest dose activity change, negative = cytotoxicity, actives largely listed as inhibitors; 94,000 compounds, 4.3% hits; AID 1345082; also: nearly all actives have a fitted effect of over 55% in size
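Luminescent ATP readout (CellTiter-Glo, 10 min RT) after 48 or 72 hr compound exposure of NIH 3T3 cells seeded at 400 cells/well in 1536-well format; quantitative HTS.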
NPR1 antag: blocks ANP-stimulated signaling of human Npr1 receptor | HEK293 hNpr1 GloSensor cGMP, ANP-stimulated luminescence | Potency, µM (titrated, usually from 46.3 µM), without a hit: at the top dose activity change, negative = inhibition, usual class: inhibitors | 76,000 compounds, 1.6% hits | AID 1347048; calls by dose curve; also: nearly all actives have a fitted effect of over 60% in size
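HEK293 cells stably expressing human Npr1 and cGMP GloSensor pGS-40F, loaded 2 h with 2% GloSensor reagent, given compound 30 min at room temperature. Luminescence read before and 20 min after 0.1 nM hNppA.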
* marks the source's active call; other numbers are inactive results; [ ] = another dose, or the depositor's remark. A selection: hits, their analogues and other compounds. The true share with any hit is near 10%. Unless noted, calls follow the shape of the dose curve; as a rule, active = well fitted curve in the direction sought with a large enough effect; inconclusive = small, poorly fitted or top-dose-only effect, or another doubt; inactive = no such curve, though single readings can be large; an effect the other way counts as inactive or inconclusive. % is scaled to controls: 0 for no effect and ±100 for the full control effect; potency is read from the fitted curve at half-maximal effect.

Screening O=C(NC1CCN(c2cc(-c3ccc(F)cc3)[nH]n2)C1)c1cccc(Cl)c1 (stereo unspecified) returned HEK cytotox inconclusive, Luciferase inh inactive, GPT2 inh inconclusive, NIH3T3 tox inconclusive and NPR1 antag -16%.
COC(=O)[C@@H]1Cc2c([nH]c3ccccc23)[C@H]2C[C@@H](NCCO)C[C@@H](c3cccc(OC)c3)N21 was read as HEK cytotox 28µM*, Luciferase inh inactive, GPT2 inh -7%, NIH3T3 tox 28µM* and NPR1 antag 1%.
For COCCCNC(=O)c1cccc(-c2ccc(OC)nn2)c1 the results were HEK cytotox -4%[172 µM] and NIH3T3 tox -15%[138 µM].
`O=C1OCCCN1CCNc1ccc(-c2nc(-c3ccccc3F)no2)cn1` gave HEK cytotox inconclusive, Luciferase inh 35µM*, GPT2 inh inactive, NIH3T3 tox -37% and NPR1 antag -25%.
`CN1CCN(C(=O)NCc2cccc(F)c2)CC12CCNC(=O)CC2` (stereo unspecified) gave HEK cytotox -14%, Luciferase inh inactive, GPT2 inh inactive, NIH3T3 tox -11% and NPR1 antag -12%.
O=C(OCc1ccccc1)N1CCC2(C1)C(=NC1CCCC1)NC(=O)N2c1cccnc1 (stereo unspecified) was read as HEK cytotox inactive, Luciferase inh inactive, GPT2 inh inactive, NIH3T3 tox -10% and NPR1 antag 4%.
For Cc1ccccc1CN1CCC2(CC1)COCCN2C(=O)OCc1ccccc1 the results were HEK cytotox 100µM*, Luciferase inh inactive, GPT2 inh -5%[88.5 µM], NIH3T3 tox inconclusive and NPR1 antag -17%[70.6 µM].
C[C@]12C=CC(=O)C=C1CC[C@@H]1C2=CC[C@]2(C)[C@@H](C(=O)CN3CCN(c4cc(N5CCCC5)nc(N5CCCC5)n4)CC3)CC[C@@H]12 was read as GPT2 inh 0.71µM*.
`CCc1ccccc1S(=O)(=O)N(C)CC1CCOCC1` gave HEK cytotox -29%, Luciferase inh inactive, GPT2 inh inactive, NIH3T3 tox -19% and NPR1 antag -13%.
Screening Fc1ccc(-c2cnc([C@@H]3COCCN3Cc3cnc4ccccc4c3)[nH]2)cc1 returned HEK cytotox 89µM*, Luciferase inh inactive, GPT2 inh -6%[88.5 µM], NIH3T3 tox inconclusive and NPR1 antag -29%[70.6 µM].
`COc1ccccc1-c1[nH]nc2ncc(-c3cccc(O)c3)nc12` gave HEK cytotox 40µM*, Luciferase inh inactive, GPT2 inh inactive, NIH3T3 tox inconclusive and NPR1 antag -5%[70.6 µM].
For CC1=C[C@@H](CNC(=O)c2ccccc2)[C@H](C(C)C)C[C@H]1Cc1nnc(-c2cncn2C)o1 the results were HEK cytotox 79µM*, Luciferase inh inactive, GPT2 inh -7%[88.5 µM], NIH3T3 tox 100µM* and NPR1 antag -15%[70.6 µM].
CC(CCc1ccccc1)NCC(O)c1ccc(O)c(C(N)=O)c1 (stereo unspecified) was read as GPT2 inh inactive.
Screening COCCN1C[C@H]2CN(Cc3cccc(OC)c3)CCN2C1=O returned HEK cytotox inactive, Luciferase inh inactive, GPT2 inh 0%[88.5 µM], NIH3T3 tox inactive and NPR1 antag -2%[70.6 µM].
Screening CCc1cccc(NC(=O)Cn2c(-c3cnccn3)nc(C)c(CCO)c2=O)c1 returned HEK cytotox -16%, Luciferase inh inactive, GPT2 inh -3%, NIH3T3 tox -7% and NPR1 antag -13%.
`Cc1ccc(S(=O)(=O)Nc2nc3c(s2)C[C@]2(C)CC[C@@H]4[C@H](OC(=O)[C@H]4C)[C@H]2[C@@H]3C)cc1` gave HEK cytotox -21%, Luciferase inh inconclusive, GPT2 inh -2%, NIH3T3 tox -23% and NPR1 antag -2%.

Source: PubChem
